Source: PubChem BioAssay (Tox21)
Records with an inconclusive call do not appear. Values without a mark were called inactive. The source made the active and inactive calls. Calls follow the shape of the full dose curve.

Experiment: p53 small molecule agonists, cell-based qHTS assay: qHTS cell viability counter screen (AID 1963581); also: nearly all actives have a fitted effect of over 45% in size
Conditions: p53RE-bla HCT-116 viability, ATP luminescence, 16 h; series mostly up to 66 µM; activity change, negative = cytotoxicity: at the top concentration
Summary of the method: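 Multiplexed with the reporter read, a CellTiter-Glo step (30 min, room temperature) gauges ATP-based viability of HCT-116 p53RE-bla cells after 16 h compound incubation at 37 C.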
% is scaled to controls: 0 for no effect and ±100 for the full control effect; potency is read from the fitted curve at half-maximal effect.

**Q.** For `Nc1cccc2c(N)cccc12`, which Potency is on record?
**A.** 0.646 µM (active)

**Q.** For `O=C(OC[C@H]1O[C@@H](OC(=O)c2cc(O)c(O)c(OC(=O)c3cc(O)c(O)c(O)c3)c2)[C@H](OC(=O)c2cc(O)c(O)c(OC(=O)c3cc(O)c(O)c(O)c3)c2)[C@@H](OC(=O)c2cc(O)c(O)c(OC(=O)c3cc(O)c(O)c(O)c3)c2)[C@@H]1OC(=O)c1cc(O)c(O)c(OC(=O)c2cc(O)c(O)c(O)c2)c1)c1cc(O)c(O)c(OC(=O)c2cc(O)c(O)c(O)c2)c1`, which activity change, negative = cytotoxicity is on record?
**A.** 16.3% [at 13.5 µM]

**Q.** With `COC(=O)CC(C)CCC=C(C)C` (stereo not given) as the compound, how does the “activity change, negative = cytotoxicity” value read?
**A.** -2%

**Q.** For `CC(C)n1nc(-c2cc3cc(O)ccc3[nH]2)c2c(N)ncnc21`, which “activity change, negative = cytotoxicity” value is on record?
**A.** -1.67% [at 30.3 µM]

**Q.** Which “activity change, negative = cytotoxicity” value does the source give for `Cc1cccc(C)c1NC(=O)CN1CCN(CCCC(c2ccc(F)cc2)c2ccc(F)cc2)CC1` here?
**A.** -6.28% [at 30.3 µM]

**Q.** With `O=C(Nc1cccc([N+](=O)[O-])c1)c1cc2ccccc2cc1O` as the compound, how does the “activity change, negative = cytotoxicity” value read?
**A.** -16.3%

**Q.** For `COc1ccccc1N1CCN(CC(O)COc2cccc3ccccc23)CC1` (stereo not given), which “activity change, negative = cytotoxicity” value is on record?
**A.** 25% [at 30.3 µM]

**Q.** With `Cc1cc(NC(=O)C(=O)O)cc(C)c1Oc1ccc(O)c2c1CCC2` as the compound, how does the “activity change, negative = cytotoxicity” value read?
**A.** -6.44%

**Q.** For `OCCCS`, which “activity change, negative = cytotoxicity” value is on record?
**A.** -5.48%

**Q.** Which “activity change, negative = cytotoxicity” value does the source give for `Cc1cc(=O)oc2cc(N(C)C)ccc12` here?
**A.** -18.4%

**Q.** Which Potency does the source give for `CCc1c(C(=O)NN2CCCCC2)nn(-c2ccc(Cl)cc2Cl)c1-c1ccc(Br)cc1` here?
**A.** 36.3 µM (active)

**Q.** Which Potency does the source give for `C=CC(=O)OCCCCCCOC(=O)C=C` here?
**A.** inactive

**Q.** With `CCCCNCCCC` as the compound, how does the “activity change, negative = cytotoxicity” value read?
**A.** 0%

**Q.** Which “activity change, negative = cytotoxicity” value does the source give for `O=C(c1ccc(F)cc1)C1CCN(CCn2c(=S)[nH]c3ccccc3c2=O)CC1` here?
**A.** -12.3% [at 30.3 µM]

**Q.** For `CCC(C)(C)c1ccc(CC(C)CN2C[C@@H](C)O[C@@H](C)C2)cc1` (stereo not given in full), which “activity change, negative = cytotoxicity” value is on record?
**A.** -5.17% [at 30.3 µM]

**Q.** Which activity change, negative = cytotoxicity does the source give for `CCCCCCCCCCCCCCCCCCCl` here?
**A.** -9.11% [at 5.99 µM]

**Q.** Which “activity change, negative = cytotoxicity” value does the source give for `Cc1cc(Nc2ccc(O)cc2)ccc1N` here?
**A.** 0.176%

**Q.** Which “activity change, negative = cytotoxicity” value does the source give for `c1cc(CN2CCCCC2)cc(OCCCNc2nc3ccccc3s2)c1` here?
**A.** -1.58% [at 30.3 µM]

**Q.** Which “activity change, negative = cytotoxicity” value does the source give for `COC(=O)C1=C(C)NC(C)=C(C(=O)O[C@@H]2CCCN(Cc3ccccc3)C2)[C@@H]1c1cccc([N+](=O)[O-])c1` here?
**A.** 5.23% [at 30.3 µM]

**Q.** For `CC(O)C#CC(C)O` (stereo not given), which “activity change, negative = cytotoxicity” value is on record?
**A.** -7.25%

**Q.** With `COC(=O)C1=C(C)NC(COC(N)=O)=C(C(=O)OC(C)C)C1c1cccc(Cl)c1Cl` (stereo not given) as the compound, how does the “activity change, negative = cytotoxicity” value read?
**A.** 1.52% [at 30.3 µM]

**Q.** For `Oc1c(I)cc(Cl)c2cccnc12`, which Potency is on record?
**A.** inactive

**Q.** For `CCOc1ccc(N=Nc2ccc(/C=C/c3ccc(N=Nc4ccc(OCC)cc4)cc3S(=O)(=O)O)c(S(=O)(=O)O)c2)cc1`, which “activity change, negative = cytotoxicity” value is on record?
**A.** -6.16%

**Q.** For `CN(C)CCCN1c2ccccc2Sc2ccc(C(F)(F)F)cc21`, which “activity change, negative = cytotoxicity” value is on record?
**A.** 29.2% [at 30.3 µM]

**Q.** For `CCCCCC[C@@H](O)C/C=C\CCCCCCCC(=O)O`, which “activity change, negative = cytotoxicity” value is on record?
**A.** 7.59%
